Among all 5,500 compounds or so, about 2,000 (36%) were called active. Not shown: some 18% with an inconclusive outcome. Cut-off read from the data, not from the text of the source: active = normalized growth mostly below about 0.91 (no sharp cut-off); inconclusive = no clear call, values can overlap the other calls; inactive = mostly above about 0.92. This is one part of the list.
Experiment: chemical genetic growth profiling, strain panel (AID 1159580);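 note: tested at 20 µM; growth read once vehicle control cultures reached saturation at 30 °C; 1 = growth at the plate median or of vehicle wells; lower values mean less growth of the strain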
Settings: growth OD

Measured: normalized growth

CN1CCOC(c2ccccc2)c2ccccc2C1 (configuration not stated)
inactive: S. cerevisiae deletion strains, locus YJR075W, strain HOC1, stronger effect = lower value 0.992 | S. cerevisiae deletion strains, locus YKL009W, strain mrt4, stronger effect = lower value 0.956 | S. cerevisiae deletion strains, locus YKL068W, stronger effect = lower value 1.01 | S. cerevisiae deletion strains, locus YKL085W, strain MDH1 (second series), stronger effect = lower value 0.996 | S. cerevisiae deletion strains, locus YKL085W, strain MDH1, stronger effect = lower value 0.996 | S. cerevisiae deletion strains, locus YKL160W, strain elf1, stronger effect = lower value 0.993 | S. cerevisiae deletion strains, locus YKL190W, strain CNB1, stronger effect = lower value 1 | S. cerevisiae deletion strains, locus YKR001C, strain vps1, stronger effect = lower value 1.03 | S. cerevisiae deletion strains, locus YKR026C, strain gcn3, stronger effect = lower value 0.978 | S. cerevisiae deletion strains, locus YKR091W, strain srl3, stronger effect = lower value 0.984 | S. cerevisiae deletion strains, locus YLL001W, strain dnm1, stronger effect = lower value 0.976 | S. cerevisiae deletion strains, locus YLL026W, stronger effect = lower value 0.99 | S. cerevisiae deletion strains, locus YLL041C, strain sdh2, stronger effect = lower value 0.983 | S. cerevisiae deletion strains, locus YLR027C, strain aat2, stronger effect = lower value 1 | S. cerevisiae deletion strains, locus YLR039C, strain RIC1, stronger effect = lower value 1.01 | S. cerevisiae deletion strains, locus YLR058C, strain SHM2, stronger effect = lower value 1 | S. cerevisiae deletion strains, locus YLR102C, strain apc9, stronger effect = lower value 1.02 | S. cerevisiae deletion strains, locus YLR113W, strain HOG1, stronger effect = lower value 0.997 | S. cerevisiae deletion strains, locus YLR221C, strain rsa3, stronger effect = lower value 0.983 | S. cerevisiae deletion strains, locus YLR258W, strain gsy2, stronger effect = lower value 0.948 | S. cerevisiae deletion strains, locus YLR262C, strain YPT6 (second series), stronger effect = lower value 0.955 | S. cerevisiae deletion strains, locus YLR262C, strain YPT6, stronger effect = lower value 1.02 | S. cerevisiae deletion strains, locus YLR268W, strain sec22, stronger effect = lower value 1.07 | S. cerevisiae deletion strains, locus YLR320W, strain mms22, stronger effect = lower value 0.975 | S. cerevisiae deletion strains, locus YLR330W, strain CHS5, stronger effect = lower value 1.01 | S. cerevisiae deletion strains, locus YLR342W, strain FKS1 (second series), stronger effect = lower value 1.01 | S. cerevisiae deletion strains, locus YLR342W, strain FKS1, stronger effect = lower value 0.982 | S. cerevisiae deletion strains, locus YLR357W, strain rsc2, stronger effect = lower value 0.954 | S. cerevisiae deletion strains, locus YLR370C, strain arc18, stronger effect = lower value 0.982 | S. cerevisiae deletion strains, locus YLR371W, strain rom2, stronger effect = lower value 1.04 | S. cerevisiae deletion strains, locus YLR384C, strain iki3, stronger effect = lower value 0.979 | S. cerevisiae deletion strains, locus YLR418C, strain cdc73, stronger effect = lower value 1.05 | S. cerevisiae deletion strains, locus YML016C, strain PPZ1, stronger effect = lower value 0.999 | S. cerevisiae deletion strains, locus YML032C, strain rad52, stronger effect = lower value 1.03 | S. cerevisiae deletion strains, locus YML120C, strain ndi1, stronger effect = lower value 0.995 | S. cerevisiae deletion strains, locus YML124C, strain tub3, stronger effect = lower value 1.02 | S. cerevisiae deletion strains, locus YMR058W, strain fet3, stronger effect = lower value 1.01 | S. cerevisiae deletion strains, locus YMR078C, strain ctf18, stronger effect = lower value 1.01 | S. cerevisiae deletion strains, locus YMR125W, strain sto1, stronger effect = lower value 0.967 | S. cerevisiae deletion strains, locus YMR129W, stronger effect = lower value 0.999 | S. cerevisiae deletion strains, locus YMR205C, strain PFK2, stronger effect = lower value 0.966 | S. cerevisiae deletion strains, locus YMR223W, strain ubp8, stronger effect = lower value 1.01 | S. cerevisiae deletion strains, locus YMR231W, strain pep5, stronger effect = lower value 0.973 | S. cerevisiae deletion strains, locus YMR263W, strain SAP30, stronger effect = lower value 1.02 | S. cerevisiae deletion strains, locus YMR307W, strain GAS1, stronger effect = lower value 1.15 | S. cerevisiae deletion strains, locus YNL067W, strain RPL9B, stronger effect = lower value 1.02 | S. cerevisiae deletion strains, locus YNL071W, strain lat1, stronger effect = lower value 0.951 | S. cerevisiae deletion strains, locus YNL128W, strain TEP1, stronger effect = lower value 1.01 | S. cerevisiae deletion strains, locus YNL153C, strain GIM3, stronger effect = lower value 1.02 | S. cerevisiae deletion strains, locus YNL183C, strain NPR1, stronger effect = lower value 0.945 | S. cerevisiae deletion strains, locus YNL209W, strain ssb2, stronger effect = lower value 0.981 | S. cerevisiae deletion strains, locus YNL233W, strain BNI4, stronger effect = lower value 1.01 | S. cerevisiae deletion strains, locus YNL248C, strain rpa49, stronger effect = lower value 0.954 | S. cerevisiae deletion strains, locus YNL250W, strain rad50, stronger effect = lower value 1.01 | S. cerevisiae deletion strains, locus YNL271C, strain bni1, stronger effect = lower value 1.02 | S. cerevisiae deletion strains, locus YNL298W, strain CLA4, stronger effect = lower value 1.01 | S. cerevisiae deletion strains, locus YNL307C, strain MCK1, stronger effect = lower value 1.02 | S. cerevisiae deletion strains, locus YNL322C, strain KRE1 (second series), stronger effect = lower value 0.958 | S. cerevisiae deletion strains, locus YNL322C, strain KRE1, stronger effect = lower value 0.941 | S. cerevisiae deletion strains, locus YNR049C, strain mso1, stronger effect = lower value 0.968 | S. cerevisiae deletion strains, locus YNR052C, strain pop2, stronger effect = lower value 1.03 | S. cerevisiae deletion strains, locus YOL006C, strain TOP1, stronger effect = lower value 1.07 | S. cerevisiae deletion strains, locus YOL012C, strain htz1 1.34 | S. cerevisiae deletion strains, locus YOL147C, strain pex11, stronger effect = lower value 1.01 | S. cerevisiae deletion strains, locus YOR001W, strain rrp6, stronger effect = lower value 0.99 | S. cerevisiae deletion strains, locus YOR061W, strain CKA2, stronger effect = lower value 1.01 | S. cerevisiae deletion strains, locus YOR069W, strain VPS5, stronger effect = lower value 1 | S. cerevisiae deletion strains, locus YOR070C, strain gyp1, stronger effect = lower value 0.981 | S. cerevisiae deletion strains, locus YOR080W, strain dia2, stronger effect = lower value 0.989 | S. cerevisiae deletion strains, locus YOR083W, strain WHI5, stronger effect = lower value 0.971 | S. cerevisiae deletion strains, locus YOR106W, strain vam3, stronger effect = lower value 0.963 | S. cerevisiae deletion strains, locus YOR136W, strain idh2, stronger effect = lower value 1.01 | S. cerevisiae deletion strains, locus YOR144C, strain elg1, stronger effect = lower value 1.02 | S. cerevisiae deletion strains, locus YOR184W, strain ser1, stronger effect = lower value 1.02 | S. cerevisiae deletion strains, locus YOR231W, strain MKK1, stronger effect = lower value 0.995 | S. cerevisiae deletion strains, locus YOR265W, strain rbl2, stronger effect = lower value 0.985 | S. cerevisiae deletion strains, locus YOR270C, strain vph1, stronger effect = lower value 0.917 | S. cerevisiae deletion strains, locus YOR290C, strain snf2, stronger effect = lower value 0.966 | S. cerevisiae deletion strains, locus YOR316C, strain cot1, stronger effect = lower value 1.02 | S. cerevisiae deletion strains, locus YPL051W, strain arl3, stronger effect = lower value 0.995 | S. cerevisiae deletion strains, locus YPL055C, strain LGE1, stronger effect = lower value 1 | S. cerevisiae deletion strains, locus YPL078C, strain atp4, stronger effect = lower value 0.979 | S. cerevisiae deletion strains, locus YPL106C, strain sse1, stronger effect = lower value 0.921 | S. cerevisiae deletion strains, locus YPL240C, strain hsp82, stronger effect = lower value 0.969 | S. cerevisiae deletion strains, locus YPL241C, strain CIN2, stronger effect = lower value 1.01 | S. cerevisiae deletion strains, locus YPL256C, strain CLN2, stronger effect = lower value 0.997 | S. cerevisiae deletion strains, locus YPR119W, strain clb2, stronger effect = lower value 1.01 | S. cerevisiae deletion strains, locus YPR141C, strain kar3, stronger effect = lower value 1.01 | S. cerevisiae deletion strains, locus YPR163C, strain tif3, stronger effect = lower value 1.03 | S. cerevisiae deletion strains, locus YPR167C, strain met16, stronger effect = lower value 1.02 | S. cerevisiae deletion strains, strain wtn01, stronger effect = lower value 1.02 | S. cerevisiae strains, strain wild type, stronger effect = lower value 1.01

Reference: PubChem BioAssay AID1159580 (chemical genetic matrix, 2015)
